Assay results reported in PubChem BioAssay (Tox21).
Records with an inconclusive call do not appear. A structure can be active in one record and inactive in another. Calls of active or inactive are those of the source. Unless noted, the call rests on the fitted dose curve; in most records, active means well fitted curve in the direction sought with a large enough effect in the repeat runs; inconclusive means weak or mixed curves; inactive means no such curve, though single readings can be large; an effect the other way counts as inactive or inconclusive.

Key:
[1] = qHTS assay for small molecule agonists of the p53 signaling pathway (AID 651631; calls by dose curve; further: nearly all actives have a fitted effect of over 15% in size)
Summary of the method: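 Quantitative high-throughput format: 4,000 p53RE-bla HCT-116 cells/well, 5 h pre-incubation, 16 h compound exposure at 37 °C, 2 h room-temperature substrate step, fluorescence intensity measured.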

[2] = qHTS assay for small molecules that induce genotoxicity in human embryonic kidney cells expressing luciferase-tagged ATAD5 (AID 651632); further: nearly all actives have a fitted effect of over 15% in size
Summary of the method: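 Concentration-response screen for ATAD5 upregulation in HEK293T luciferase reporter cells; 16 hr treatment at 37C, then luminescence after 30 min with Amplite at room temperature.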

[3] = qHTS assay for small molecule agonists of the p53 signaling pathway - cell viability (AID 651633; calls by dose curve;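 further: p53RE-bla HCT reporter cells with a stable beta-lactamase p53 reporter; series mostly up to about 83 µM; nearly all actives have a fitted effect of over 30% in size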)
Summary of the method: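 Viability counter-read: CellTiter-Glo luminescence (30 min, room temperature) in the same p53RE-bla plates. These plates had been exposed to compounds for 16 h at 37 C.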

[4] = qHTS assay for small molecules that induce genotoxicity in human embryonic kidney cells expressing luciferase-tagged ATAD5 - cell viability (AID 651634; calls by dose curve; further: nearly all actives have a fitted effect of over 25% in size; further: potency means the concentration at half of the fitted maximal effect)
Summary of the method: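 15.5 hr compound or vehicle exposure of HEK293T cells expressing luciferase-tagged ATAD5 at 37C; live-cell protease activity is read by fluorescence after 30 min of CellTiter-Fluor.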

[5] = qHTS assay for small molecule disruptors of the mitochondrial membrane potential - cell viability (AID 720634; calls by dose curve;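 further: human HepG2 liver cancer cells; series mostly up to about 83 µM; nearly all actives have a fitted effect of over 20% in size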)
Summary of the method: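 In this qHTS format, HepG2 cells plated overnight were pinned with compound, incubated 1 hr, and assayed for ATP luminescence with CellTiter-Glo after m-MPI dye addition.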

[6] = qHTS assay for small molecule disruptors of the mitochondrial membrane potential (AID 720635)
Summary of the method: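 Mitochondrial membrane potential tracked with Mito-MPS dye, red aggregates (ex 540/em 590 nm) against green monomers (ex 490/em 535 nm). Compound treatment 1 hr at 37C, dye 30 min in HepG2.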

[7] = qHTS assay to test for compound auto fluorescence at 590 nm (red) in HepG2 cells (AID 720674)
Summary of the method: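 Red autofluorescence (Ex/Em 540/590 nm, Rose Bengal sodium equivalents) was measured in HepG2 cells, 2,000 per well in MEM plus 10% FBS, plated overnight at 37 C. Readings were taken 1 hr after adding 23 nL compound or DMSO, at 37 C and 5% CO2.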

[8] = qHTS assay to test for compound auto fluorescence at 535 nm (green) in HepG2 cells (AID 720675)
[9] = qHTS assay to test for compound auto fluorescence at 460 nm (blue) in HEK293 cells (AID 720678)
Summary of the method: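 HEK293, 2,000 cells/well, 10% dialyzed FBS; attach 4-5 hr 37C; pin compound or DMSO; o/n 37C/5% CO2; fluorescence 405/460 nm; triamterene-equivalent units.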

[10] = qHTS assay to test for compound auto fluorescence at 535 nm (green) in HEK293 cells (AID 720680)
[11] = qHTS assay to test for compound auto fluorescence at 460 nm (blue) in HEK293 cell free culture (AID 720681)
Summary of the method: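 Blue fluorescence (Ex 405/Em 460 nm, triamterene-equivalent) was read immediately after pin transfer of compound or DMSO into medium (DMEM, 10% FBS) without cells.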

[12] = qHTS assay to test for compound auto fluorescence at 535 nm (green) in HEK293 cell free culture (AID 720682)
Summary of the method: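 Measurement is a direct plate read of green fluorescence (485 nm in, 535 nm out) after compound addition to serum-supplemented DMEM lacking cells, with fluorescein used to express intensities.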

[13] = qHTS assay to test for compound auto fluorescence at 590 nm (red) in HepG2 cell free culture (AID 720684)
Summary of the method: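 Cell-free; medium MEM + 10% FBS; compound or DMSO added by pintool; read Ex 540/Em 590 nm; Rose Bengal sodium as red reference fluorophore.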

[14] = qHTS assay to test for compound auto fluorescence at 460 nm (blue) in HepG2 cell free culture (AID 720685)
Summary of the method: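 Cell-free plates of MEM plus 10% FBS received 23 nL compound or DMSO vehicle; blue-channel (405/460 nm) intensity scored against triamterene as reference fluorophore.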

[15] = qHTS assay to test for compound auto fluorescence at 535 nm (green) in HepG2 cell free culture (AID 720686)
[16] = qHTS assay to test for compound auto fluorescence at 460 nm (blue) in HepG2 cells (AID 720687)
Summary of the method: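 Blue-channel autofluorescence (Ex/Em 405/460 nm, triamterene-equivalent) was measured after 1 hr compound exposure at 37 C, 5% CO2. Cells were HepG2, plated overnight at 37 C in MEM plus 10% FBS.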

[17] = qHTS assay to test for compound auto fluorescence at 590 nm (red) in HEK293 cells (AID 720679)
Summary of the method: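 Intensity at 540nm excitation and 590nm emission is reported as Rose Bengal sodium-equivalent autofluorescence. Measurements followed overnight exposure (37C, 5% CO2) of HEK293 cells, 2,000 per well, to 23 nL compound.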

[18] = qHTS assay to test for compound auto fluorescence at 590 nm (red) in HEK293 cell free culture (AID 720683)
Summary of the method: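 Red-channel autofluorescence of compounds in culture medium (DMEM, 10% FBS), no cells, measured at 540/590 nm. Rose Bengal sodium is the reference fluorophore for equivalence.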

[19] = target: Glucocorticoid receptor (Homo sapiens) (UniProt P04150); experiment: qHTS assay to identify small molecule agonists of the glucocorticoid receptor (GR) signaling pathway (AID 720691; active means well fitted activation curve with a large enough effect in the signal ratio in the repeat runs, not every such curve was filed as active; the % refers to the signal ratio)
Chain of Glucocorticoid receptor (Homo sapiens) (P04150 whole entry, looked up): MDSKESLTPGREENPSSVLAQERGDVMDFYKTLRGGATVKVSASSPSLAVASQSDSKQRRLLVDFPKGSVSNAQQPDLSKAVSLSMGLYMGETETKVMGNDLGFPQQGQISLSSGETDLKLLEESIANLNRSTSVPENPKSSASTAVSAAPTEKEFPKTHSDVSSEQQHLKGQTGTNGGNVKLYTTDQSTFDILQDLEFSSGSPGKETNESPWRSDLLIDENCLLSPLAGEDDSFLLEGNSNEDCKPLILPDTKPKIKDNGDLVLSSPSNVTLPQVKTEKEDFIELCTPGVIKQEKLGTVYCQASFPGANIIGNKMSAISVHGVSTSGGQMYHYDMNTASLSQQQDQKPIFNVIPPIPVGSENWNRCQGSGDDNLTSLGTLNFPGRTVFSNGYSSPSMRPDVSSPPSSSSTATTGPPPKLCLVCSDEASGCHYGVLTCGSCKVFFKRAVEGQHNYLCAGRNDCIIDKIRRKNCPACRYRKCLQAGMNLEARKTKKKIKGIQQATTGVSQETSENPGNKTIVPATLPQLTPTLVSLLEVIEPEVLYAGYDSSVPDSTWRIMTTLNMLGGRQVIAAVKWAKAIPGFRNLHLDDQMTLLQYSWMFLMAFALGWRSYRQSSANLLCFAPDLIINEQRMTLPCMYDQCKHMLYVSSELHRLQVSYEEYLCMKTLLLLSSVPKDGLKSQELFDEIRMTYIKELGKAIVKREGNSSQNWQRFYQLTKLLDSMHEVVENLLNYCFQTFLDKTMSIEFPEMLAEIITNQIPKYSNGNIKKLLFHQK
Summary of the method: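 Measures GR pathway activation through a GRE-beta-lactamase reporter stably integrated in HeLa cells, with 18 h compound treatment at 37 C and fluorescence detection using a FRET substrate.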

[20] = target: Glucocorticoid receptor (Homo sapiens) (UniProt P04150); experiment: qHTS assay to identify small molecule antagonists of the glucocorticoid receptor (GR) signaling pathway (AID 720692; active means well fitted inhibition curve with a large enough effect in the signal ratio in the repeat runs, not every such curve was filed as active; the % refers to the signal ratio)
Summary of the method: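 Tox21 10K library screened in concentration-response for blockade of dexamethasone (5 nM final)-induced GRE-bla reporter activity in HeLa cells; 18 h treatment, fluorescence read.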
On the % scale 0 is the no-effect control and ±100 the full control effect.

C[C@H]1C[C@H]2[C@@H]3CCC4=CC(=O)C=C[C@]4(C)[C@@]3(F)[C@@H](O)C[C@]2(C)[C@@]1(O)C(=O)COP(=O)(O)O
inactive: Potency [1] | Potency [2] | Potency [3] | Potency [4] | Potency [5] | Potency [6] | outcome [7] | outcome [8] | Potency [9] | outcome [10] | Potency [11] | outcome [12] | outcome [13] | outcome [14] | outcome [15] | outcome [16]

CC1=CC(=C(c2ccc(N)cc2)c2ccc(N)cc2)C=CC1=N
active: Potency [4] 11.9 µM
inactive: activation [1] -1.72% [at 8.3 µM] | Potency [2] | Potency [3] | activity, negative = cytotoxicity [4] -19.8% [at 8.08 µM] | activity change, negative = cytotoxicity [5] -6.69% [at 8.08 µM] | outcome [7] | outcome [8] | Potency [9] | outcome [17] | outcome [10] | Potency [11] | outcome [12] | outcome [18] | outcome [13] | outcome [14] | outcome [15] | outcome [16] | activation [19] -0.66% [at 6.9 µM]

CCCCCCCCCCCC(=O)OCC
inactive: Potency [1] | Potency [2] | Potency [3] | Potency [4] | Potency [5] | outcome [7] | outcome [8] | Potency [9] | outcome [17] | outcome [10] | Potency [11] | outcome [12] | outcome [18] | outcome [13] | outcome [14] | outcome [15] | outcome [16] | Potency [19] | Potency [20]

CC(C)=CCCC(C)C=O (stereo unspecified)
inactive: Potency [1] | Potency [2] | Potency [3] | Potency [4] | Potency [5] | outcome [7] | outcome [8] | Potency [9] | outcome [17] | outcome [10] | Potency [11] | outcome [12] | outcome [18] | outcome [13] | outcome [14] | outcome [15] | outcome [16]

C[Si](C)(C)O[Si](C)(C)O[Si](C)(C)C
inactive: Potency [1] | Potency [2] | Potency [3] | Potency [4] | Potency [5] | outcome [7] | outcome [8] | Potency [9] | outcome [17] | outcome [10] | Potency [11] | outcome [12] | outcome [18] | outcome [13] | outcome [14] | outcome [15] | outcome [16]

CCCCCC1CCC(=O)O1 (stereo unspecified)
inactive: Potency [1] | Potency [2] | Potency [3] | Potency [4] | Potency [5] | Potency [6] | outcome [7] | outcome [8] | Potency [9] | outcome [17] | outcome [10] | Potency [11] | outcome [12] | outcome [18] | outcome [13] | outcome [14] | outcome [15] | outcome [16] | Potency [19] | Potency [20]

CNc1ccccc1
inactive: Potency [1] | Potency [2] | Potency [3] | Potency [4] | Potency [5] | Potency [6] | outcome [7] | outcome [8] | Potency [9] | outcome [17] | outcome [10] | Potency [11] | outcome [12] | outcome [18] | outcome [14] | outcome [15] | outcome [16] | Potency [19]

O=C(O)c1cc(C(=O)O)cc([N+](=O)[O-])c1
inactive: Potency [1] | Potency [2] | Potency [3] | Potency [4] | Potency [5] | Potency [6] | outcome [7] | outcome [8] | Potency [9] | outcome [17] | outcome [10] | Potency [11] | outcome [12] | outcome [18] | outcome [13] | outcome [14] | outcome [15] | outcome [16] | Potency [19] | Potency [20]

CCc1c(C)[nH]c2c1C(=O)C(CN1CCOCC1)CC2 (stereo unspecified)
inactive: Potency [1] | Potency [2] | Potency [3] | Potency [4] | Potency [5] | Potency [6] | fluorescence, relative to Rose Bengal [7] 0.262% [at 18.6 µM] | fluorescence, % of fluorescein control [8] 0.0551% [at 18.6 µM] | fluorescence, % of triamterene [9] 0.0227% [at 18.6 µM] | fluorescence, % of fluorescent control [17] 0.192% [at 18.6 µM] | fluorescence, % of fluorescein [10] 0.152% [at 18.6 µM] | fluorescence, % of fluorescent control [11] 0.0226% [at 18.6 µM] | activity change [12] 0.141% [at 18.6 µM] | fluorescence, % of fluorescent control [18] 0.113% [at 18.6 µM] | fluorescence, % of Rose Bengal [13] -0.199% [at 18.6 µM] | fluorescence, % of fluorescein control [15] 0.0022% [at 18.6 µM] | fluorescence, % of fluorescent control [16] 0.0012% [at 18.6 µM]

CCCCCCCCCC(C)C=O (stereo unspecified)
inactive: Potency [1] | Potency [2] | Potency [3] | Potency [4] | Potency [5] | Potency [6] | outcome [7] | outcome [8] | Potency [9] | outcome [17] | outcome [10] | Potency [11] | outcome [12] | outcome [13] | outcome [14] | outcome [15] | outcome [16] | Potency [19]

CC(C)(C)N
inactive: Potency [1] | Potency [2] | Potency [3] | Potency [4] | Potency [5] | Potency [6] | outcome [7] | outcome [8] | Potency [9] | outcome [17] | outcome [10] | Potency [11] | outcome [12] | outcome [18] | outcome [14] | outcome [15] | outcome [16] | Potency [19] | Potency [20]

Cc1nc(C)c(C)nc1C
inactive: Potency [1] | Potency [2] | Potency [3] | Potency [4] | Potency [5] | outcome [7] | outcome [8] | Potency [9] | outcome [17] | outcome [10] | Potency [11] | outcome [12] | outcome [18] | outcome [13] | outcome [14] | outcome [15] | outcome [16] | Potency [19] | Potency [20]

Cc1c(N=C=O)cccc1N=C=O
inactive: Potency [1] | Potency [2] | Potency [3] | Potency [4] | Potency [5] | outcome [7] | outcome [8] | Potency [9] | outcome [17] | outcome [10] | Potency [11] | outcome [12] | outcome [18] | outcome [13] | outcome [14] | outcome [15] | outcome [16] | Potency [19] | Potency [20]

CO[C@@H]1[C@@H](O[C@@H]2O[C@H](C)[C@@H](O[C@H]3C[C@@](C)(O)[C@@H](O)[C@H](C)O3)[C@H](N(C)C)[C@H]2O)[C@@H](CC=O)C[C@@H](C)[C@@H](O[C@@H]2CC[C@H](N(C)C)[C@@H](C)O2)/C=C/C=C/C[C@@H](C)OC(=O)C[C@H]1OC(C)=O
inactive: Potency [1] | Potency [2] | Potency [3] | Potency [4] | Potency [5] | Potency [6] | outcome [7] | outcome [8] | Potency [9] | outcome [17] | outcome [10] | Potency [11] | outcome [12] | outcome [18] | outcome [13] | outcome [15] | outcome [16] | Potency [19]
